# From PubChem BioAssay (NCATS)
# Where “and” joins values, the source holds several entries; their conditions need not be identical. Identical values can stand only once. Records with an inconclusive call do not appear. Entries that show only a call come without a potency. A number with no mark means an inactive call. Calls of active or inactive are those of the source. Calls come from the whole dose curve; as a rule, active = well fitted curve in the direction sought with a large enough effect; inconclusive = small, poorly fitted or top-dose-only effect, or another doubt; inactive = no such curve, though single readings can be large; an effect the other way counts as inactive or inconclusive.
# Tests used:
# MKL-1 = test: qHTS assay to identify novel small-molecules to repurpose for Merkel cell carcinoma treatment (AID 1296009); settings: MCC and control cell lines, CellTiter-Glo viability, 72 h; series mostly up to 46 µM; note: nearly all actives have a fitted effect of over 60% in size; note: potency is the fitted concentration of half-maximal effect
# Procedure, shortened: (§1)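 Viability readout: ATP luminescence (CellTiter-Glo) after 72 hr drug exposure at 37 degree celsius. Dose-response format was 8 points for NPC and 11 points for MIPE; data normalized to in-plate controls.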
# MKL-2 = test: as above; settings: MCC and control cell lines, CellTiter-Glo viability, 72 h; series mostly up to 46 µM
# Procedure, shortened: as §1
# NIH3T3 = test: as above; settings: MCC and control cell lines, CellTiter-Glo viability, 72 h; at 44.8 µM (top of the series) unless noted
# Procedure, shortened: as §1
# UISO = test: as above; settings: MCC and control cell lines, CellTiter-Glo viability, 72 h; series mostly up to 46 µM
# Procedure, shortened: as §1
# WaGa = test: as above; settings: MCC and control cell lines, CellTiter-Glo viability, 72 h; series mostly up to 46 µM
# Procedure, shortened: as §1
# C33A = test: Primary qHTS to identify gynecologic anti-cancer compounds using libraries of approved drugs and bioactive compounds (AID 1345084); settings: Gynecologic cancer cell panel viability, ATPlite luminescence, 48 h; series mostly up to 57.5 µM; note: nearly all actives have a fitted effect of over 55% in size
# Procedure, shortened: (§2)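 Cell viability after 48 h drug treatment, ATPlite luminescence readout; five doses.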
# CAOV3 = test: as above; settings: Gynecologic cancer cell panel viability, ATPlite luminescence, 48 h; series mostly up to 57.5 µM
# Procedure, shortened: as §2
# CASKI = test: as above; settings: Gynecologic cancer cell panel viability, ATPlite luminescence, 48 h; series mostly up to 57.5 µM
# Procedure, shortened: as §2
# Es-2 = test: as above; settings: Gynecologic cancer cell panel viability, ATPlite luminescence, 48 h; series mostly up to 57.5 µM
# Procedure, shortened: as §2
# HeLa = test: as above; settings: Gynecologic cancer cell panel viability, ATPlite luminescence, 48 h; series mostly up to 57.5 µM
# Procedure, shortened: as §2
# Hek293T = test: as above; settings: Gynecologic cancer cell panel viability, ATPlite luminescence, 48 h, control line for the selectivity index; series mostly up to 57.5 µM
# Procedure, shortened: as §2
# OV90 = test: as above; settings: Gynecologic cancer cell panel viability, ATPlite luminescence, 48 h; series mostly up to 57.5 µM
# Procedure, shortened: as §2
# PA-1 = test: as above; settings: Gynecologic cancer cell panel viability, ATPlite luminescence, 48 h; series mostly up to 57.5 µM
# Procedure, shortened: as §2
# SKOV3 = test: as above; settings: Gynecologic cancer cell panel viability, ATPlite luminescence, 48 h; series mostly up to 57.5 µM
# Procedure, shortened: as §2
# Tov-21-G = test: as above; settings: Gynecologic cancer cell panel viability, ATPlite luminescence, 48 h; series mostly up to 57.5 µM
# Procedure, shortened: as §2
# Tov112D = test: as above; settings: Gynecologic cancer cell panel viability, ATPlite luminescence, 48 h; series mostly up to 57.5 µM
# Procedure, shortened: as §2
# [1] = Drug repurposing screens with cells derived from glioblastoma tumor samples (AID 1345199); settings: GBM patient neurospheres viability, ATP luminescence, 48 h; note: nearly all actives have a fitted effect of over 40% in size; note: potency is the fitted concentration of half-maximal effect
# Procedure, shortened: (§3)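 Primary testing used CD133+ neurospheres from four GBM patients, seven concentrations, 48 h exposure and ATP-based viability; confirmation added three slower-growing patient lines.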
# astro = test: as above; settings: viability, ATP luminescence, 48 h; series mostly up to 45.9 µM
# Procedure, shortened: as §3
# JEG-3 = test: Primary qHTS to identify gynecologic anti-cancer compounds using libraries of approved drugs and bioactive compounds (AID 1345084); settings: Gynecologic cancer cell panel viability, ATPlite luminescence, 48 h; series mostly up to 57.5 µM; note: nearly all actives have a fitted effect of over 55% in size
# Procedure, shortened: as §2
# [2] = at 20 µM (top of the series), tumour line C
# [3] = at 45.9 µM (top of the series), tumour line B
# [4] = at 45.9 µM (top of the series), tumour line D
# [5] = at 46.1 µM (top of the series), tumour line C
# [6] = at 46 µM (top of the series), tumour line A
smiles,measurement,setting,value
COc1cc(NC(C)CCCN)c2ncccc2c1 (configuration not stated),Potency,MKL-1,2.99 µM (active)
same,Potency,MKL-2,4.22 µM (active)
same,outcome,NIH3T3,inactive
same,Potency,UISO,3.35 µM (active)
same,Potency,WaGa,3.76 µM (active)
same,Potency,C33A,inactive
same,Potency,CAOV3,inactive
same,Potency,CASKI,inactive
same,Potency,Es-2,inactive
same,Potency,HeLa,inactive
same,Potency,Hek293T,inactive
same,Potency,OV90,inactive
same,Potency,PA-1,inactive
same,Potency,SKOV3,inactive
same,Potency,Tov-21-G,inactive
same,Potency,Tov112D,inactive
same,"activity, negative = cell killing",[1]; [2],6.33%
same,Potency,[1]; tumour line A,10 µM (active)
same,Potency,astro,inactive
CN1CC(=O)N/C1=N/C(=O)Nc1cccc(Cl)c1,Potency,MKL-1,inactive
same,Potency,MKL-2,inactive
same,Potency,UISO,inactive
same,Potency,WaGa,inactive
same,Potency,C33A,inactive
same,Potency,CAOV3,inactive
same,Potency,CASKI,inactive
same,Potency,Es-2,inactive
same,Potency,HeLa,inactive
same,Potency,Hek293T,inactive
same,Potency,JEG-3,inactive
same,Potency,OV90,inactive
same,Potency,PA-1,inactive
same,Potency,SKOV3,inactive
same,Potency,Tov-21-G,inactive
same,Potency,Tov112D,inactive
same,"activity, negative = cell killing",[1]; [3],-4.72% and 3.17%
same,"activity, negative = cell killing",[1]; [4],-5.4% and -21.8%
same,"activity, negative = cell killing",[1]; [5],-23.8% and 2.92%
same,Potency,astro,inactive
C/C(=N\O)c1ccc(OCC(=O)N2CCCCC2)cc1,Potency,MKL-1,inactive
same,Potency,MKL-2,inactive
same,Potency,UISO,inactive
same,Potency,WaGa,inactive
same,Potency,C33A,inactive
same,Potency,CAOV3,inactive
same,Potency,CASKI,inactive
same,Potency,HeLa,inactive
same,Potency,Hek293T,inactive
same,Potency,PA-1,inactive
same,Potency,Tov112D,inactive
CCCCCCCC/C=C/C(=O)O,Potency,MKL-1,inactive
same,Potency,MKL-2,inactive
same,Potency,UISO,inactive
same,Potency,WaGa,inactive
same,Potency,C33A,inactive
same,Potency,CAOV3,inactive
same,Potency,CASKI,inactive
same,Potency,Es-2,inactive
same,Potency,HeLa,inactive
same,Potency,Hek293T,inactive
same,Potency,JEG-3,inactive
same,Potency,OV90,inactive
same,Potency,PA-1,inactive
same,Potency,SKOV3,inactive
same,Potency,Tov-21-G,inactive
same,Potency,Tov112D,inactive
NCCO,Potency,MKL-1,inactive
same,Potency,MKL-2,inactive
same,Potency,UISO,inactive
same,Potency,WaGa,inactive
same,Potency,C33A,inactive
same,Potency,CAOV3,inactive
same,Potency,CASKI,inactive
same,Potency,Es-2,inactive
same,Potency,HeLa,inactive
same,Potency,Hek293T,inactive
same,Potency,JEG-3,inactive
same,Potency,OV90,inactive
same,Potency,PA-1,inactive
same,Potency,Tov-21-G,inactive
same,Potency,Tov112D,inactive
same,"activity, negative = cell killing","[1]; at 91.6 µM (top of the series), tumour line B",-4.71%
same,"activity, negative = cell killing","[1]; at 91.6 µM (top of the series), tumour line D",-21.3%
same,"activity, negative = cell killing","[1]; at 99.2 µM (top of the series), tumour line C",-29.9%
same,Potency,astro,inactive
O=C(O)Cc1cccc(-c2cc(CCCCCCc3ccc(O[C@H]4O[C@H](CO)[C@@H](O)[C@H](O)[C@@H]4O)c(-c4cccc(CC(=O)O)c4)c3)ccc2O[C@H]2O[C@H](CO)[C@@H](O)[C@H](O)[C@@H]2O)c1,"activity change, negative = cytotoxicity",MKL-1,6.03% [at 0.597 µM]
same,"activity change, negative = cytotoxicity",MKL-2,5.84% [at 0.597 µM]
same,"activity change, negative = cytotoxicity",UISO,19.7% [at 0.597 µM]
same,"activity change, negative = cytotoxicity",WaGa,8.43% [at 0.597 µM]
same,"activity change, negative = cytotoxicity",C33A,-0.854% [at 0.462 µM]
same,"activity change, negative = cytotoxicity",CAOV3,12.9% [at 0.462 µM]
same,"activity change, negative = cytotoxicity",CASKI,-1.06% [at 0.462 µM]
same,"activity change, negative = cytotoxicity",Es-2,2.88% [at 0.462 µM]
same,"activity change, negative = cytotoxicity",HeLa,7.81% [at 0.462 µM]
same,"activity change, negative = cytotoxicity",Hek293T,0.655% [at 0.462 µM]
same,"activity change, negative = cytotoxicity",JEG-3,24.2% [at 0.462 µM]
same,"activity change, negative = cytotoxicity",OV90,11.3% [at 0.462 µM]
same,"activity change, negative = cytotoxicity",PA-1,22.2% [at 0.462 µM]
same,"activity change, negative = cytotoxicity",Tov-21-G,4.72% [at 0.462 µM]
same,"activity change, negative = cytotoxicity",Tov112D,13.8% [at 0.462 µM]
same,"activity, negative = cell killing",[1]; [3],-15%
same,"activity, negative = cell killing",[1]; [4],-11.6%
same,"activity, negative = cell killing",[1]; [6],-35.4%
same,"activity, negative = cell killing",[1]; [5],0.695%
same,Potency,astro,inactive
COc1ccnc2c1CCCCC2S(=O)c1nc2ccccc2[nH]1 (configuration not stated),Potency,MKL-1,inactive
same,Potency,MKL-2,inactive
same,Potency,UISO,inactive
same,Potency,WaGa,inactive
same,Potency,C33A,inactive
same,Potency,CASKI,inactive
same,Potency,Es-2,inactive
same,Potency,HeLa,inactive
same,Potency,Hek293T,inactive
same,Potency,JEG-3,inactive
same,Potency,OV90,inactive
same,Potency,PA-1,inactive
same,Potency,SKOV3,inactive
same,Potency,Tov-21-G,inactive
same,Potency,Tov112D,inactive
O=C(O)c1ccccc1Nc1cccc(C(F)(F)F)c1,Potency,MKL-1,inactive
same,Potency,MKL-2,inactive
same,Potency,UISO,inactive
same,Potency,WaGa,inactive
same,Potency,C33A,inactive
same,Potency,CAOV3,inactive
same,Potency,CASKI,inactive
same,Potency,Es-2,inactive
same,Potency,HeLa,inactive
same,Potency,Hek293T,inactive
same,Potency,JEG-3,inactive
same,Potency,OV90,inactive
same,Potency,PA-1,inactive
same,Potency,Tov-21-G,inactive
same,Potency,Tov112D,inactive
same,"activity, negative = cell killing",[1]; [3],-9.13%
same,"activity, negative = cell killing",[1]; [4],-1.02%
same,"activity, negative = cell killing",[1]; [6],-4.14%
same,"activity, negative = cell killing",[1]; [5],-6.5%
CN(C)CCn1nnnc1SCC1=C(C(=O)O)N2C(=O)[C@@H](NC(=O)Cc3csc(N)n3)[C@H]2SC1,Potency,MKL-1,inactive
same,Potency,MKL-2,inactive
same,outcome,NIH3T3,inactive
same,Potency,UISO,inactive
same,Potency,WaGa,inactive
same,Potency,C33A,inactive
same,Potency,CASKI,inactive
same,Potency,Es-2,inactive
same,Potency,HeLa,inactive
same,Potency,Hek293T,inactive
same,Potency,JEG-3,inactive
same,Potency,OV90,inactive
same,Potency,PA-1,inactive
same,Potency,SKOV3,inactive
same,Potency,Tov-21-G,inactive
same,Potency,Tov112D,inactive
same,"activity, negative = cell killing",[1]; [2],7.42%
same,"activity, negative = cell killing","[1]; at 21.2 µM (top of the series), tumour line B",-1.03%
same,"activity, negative = cell killing","[1]; at 21.2 µM (top of the series), tumour line D",-12.5%
same,Potency,astro,inactive
N=C(N)N,Potency,MKL-1,inactive
same,Potency,MKL-2,inactive
same,outcome,NIH3T3,inactive
same,Potency,UISO,inactive
same,Potency,WaGa,inactive
same,Potency,C33A,inactive
same,Potency,CAOV3,inactive
same,Potency,CASKI,inactive
same,Potency,Es-2,inactive
same,Potency,HeLa,inactive
same,Potency,Hek293T,inactive
same,Potency,JEG-3,inactive
same,Potency,OV90,inactive
same,Potency,SKOV3,inactive
same,Potency,Tov-21-G,inactive
same,Potency,Tov112D,inactive
same,"activity, negative = cell killing",[1]; [3],-7.3%
same,"activity, negative = cell killing",[1]; [4],-23.5%
same,"activity, negative = cell killing",[1]; [6],-16.6%
same,"activity, negative = cell killing",[1]; [5],-13.1%
same,Potency,astro,inactive
CCOC(=O)c1ccccc1O,Potency,MKL-1,inactive
same,Potency,MKL-2,inactive
same,Potency,UISO,inactive
same,Potency,WaGa,inactive
same,Potency,C33A,inactive
same,Potency,CAOV3,inactive
same,Potency,CASKI,inactive
same,Potency,Es-2,inactive
same,Potency,HeLa,inactive
same,Potency,Hek293T,inactive
same,Potency,JEG-3,inactive
same,Potency,OV90,inactive
same,Potency,PA-1,inactive
same,Potency,SKOV3,inactive
same,Potency,Tov-21-G,inactive
same,Potency,Tov112D,inactive
same,"activity, negative = cell killing",[1]; [3],-4.37% and -22.2%
same,"activity, negative = cell killing",[1]; [4],-0.79% and -11.1%
same,"activity, negative = cell killing",[1]; [6],-24.1%
same,"activity, negative = cell killing",[1]; [5],-28.6% and -1.56%
same,Potency,astro,inactive
CC(=O)c1ccc(OCC(=O)N2CCCCC2)cc1,Potency,MKL-1,inactive
same,Potency,MKL-2,inactive
same,outcome,NIH3T3,inactive
same,Potency,UISO,inactive
same,Potency,WaGa,inactive
same,Potency,C33A,inactive
same,Potency,CASKI,inactive
same,Potency,Es-2,inactive
same,Potency,HeLa,inactive
same,Potency,Hek293T,inactive
same,Potency,JEG-3,inactive
same,Potency,OV90,inactive
same,Potency,PA-1,inactive
same,Potency,SKOV3,inactive
same,Potency,Tov-21-G,inactive
same,Potency,Tov112D,inactive
same,"activity, negative = cell killing",[1]; [3],-9.55%
same,"activity, negative = cell killing",[1]; [4],-17.5%
same,"activity, negative = cell killing",[1]; [6],-29.4%
same,"activity, negative = cell killing",[1]; [5],-5.72%
same,Potency,astro,inactive
